Pf Dd2 growth: P. falciparum Dd2 growth inhibitors, primary screen, SYBR Green fluorescence, single dose replicates; activity change, % at 10 µM; hit rate 2.3% among 94,000; AID 1159554, 2015; 72 h; stronger effect = lower value; in the data active = activity change below about -80%; inconclusive = no clear call, values can overlap the other calls
C diff growth: C. difficile growth inhibitors, primary screen, HTS; Clostridium difficile clinical isolate growth, OD600, 24 h; stronger effect = lower value; growth activity, negative = inhibition, % at 16 µg/mL (by protocol); hit rate 0.25% among 86,000; AID 1259249, 2017;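 active = mean growth activity at or below -80% and every replicate also at or below -80%; inconclusive = mean at or below -80% but some replicate above -80%; inactive = mean growth activity above -80%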;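 note: 0% = DMSO wells and -100% = levofloxacin 16 µg/mL wells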
T cruzi growth-1: T. cruzi intracellular proliferation inhibitors, primary screen, cell-based, beta-gal Tulahuen parasites, NIH3T3 host, luminescence; T. cruzi beta-gal in NIH3T3, GalScreen luminescence, 90 h; inhibition, % at 8.34 µM; hit rate 5.9% among 77,000; AID 624255, 2012;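 active = mean inhibition above about 93%, with at least 55% of replicates each passing it, limit read from the data, passing the limit was not always enough; inconclusive = only one of those two conditions holds; inactive = neither condition holds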
T cruzi growth-2: T. cruzi intracellular proliferation inhibitors, confirmation, cell-based, NIH3T3 host, beta-gal parasite, luminescence, cherry-pick; shares compounds with T cruzi growth-1; T. cruzi beta-gal in NIH3T3, GalScreen luminescence, 90 h; inhibition, % at 8.35 µM; hit rate 72% among 5,600; AID 651739, 2012;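 active = mean replicate inhibition above about 95% and at least 55% of replicates individually reaching it, limit read from the data; inconclusive = only one of the two criteria is met; inactive = neither criterion is met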
T cruzi growth-3: inhibitors of intracellular T. cruzi replication, confirmation, NIH3T3 host cells, beta-gal parasites, cherry-pick, set 2; inhibition, % at 2.09 µM; shares compounds with T cruzi growth-1; AID 651740, 2012; T. cruzi beta-gal in NIH3T3, GalScreen luminescence, 90 h; hit rate 21% among 5,600;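 active = mean inhibition above about 95%, with at least 55% of replicates also reaching it, limit read from the data; inconclusive = meets just one of the two conditions; inactive = meets neither condition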;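 note: plate controls were neutral control median for no effect and positive control median for full effect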
3T3 cytotox: cytotoxicity in mouse NIH/3T3 fibroblasts, confirmation, cytotoxicity control for T. cruzi proliferation inhibitor project, cell-based, cherry-pick, single point. shares compounds with T cruzi growth-1. cytotoxicity (signal decrease), % at 8.35 µM. NIH/3T3 viability, CellTiter-Glo ATP luminescence, 90 h. AID 651742, 2012. hit rate 14% among 5,600;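 active = mean signal decrease across replicates above about 35% based on untreated-well scatter, with enough replicates individually passing, limit read from the data; inconclusive = no rule stated though some were filed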;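 note: 0% = median of neutral control wells and 100% = median of positive control wells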
3T3 cytotox 2: NIH/3T3 fibroblast cytotoxicity, confirmation, cytotoxicity control, cell-based, cherry-pick, single point, set 2. shares compounds with T cruzi growth-1. NIH/3T3 viability, CellTiter-Glo ATP luminescence, 90 h. inhibition, % at 24.9 µM. hit rate 56% among 5,600. AID 651744, 2012;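 active = mean loss of cell viability signal at or above a set limit, and enough replicates individually reaching it; inconclusive = meets only the mean limit or only the replicate share; inactive = meets neither condition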;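 note: 0% = median of neutral control wells and 100% = median of positive control wells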
Starred values were filed as active, the others as inactive; ? = inconclusive; · = no result given. Compounds with a hit are over-represented: about 6.7% of the library has one in this group of screens.

SMILES	Pf Dd2 growth	C diff growth	T cruzi growth-1	T cruzi growth-2	T cruzi growth-3	3T3 cytotox	3T3 cytotox 2
COc1ccc(S(=O)(=O)Nc2ccc3c(c2)C(=O)N([C@H](C)CO)C[C@@H](C)[C@H](CN(C)C(=O)NC2CCCCC2)OCCCC[C@@H](C)O3)cc1	-18	7	40	·	·	·	·
C[C@@H]1CCCCO[C@@H](CN(C)C(=O)Nc2ccc(F)cc2)[C@@H](C)CN([C@H](C)CO)C(=O)c2cc(NC(=O)CCC(F)(F)F)ccc2O1	-40	·	37	·	·	·	·
COc1ccc(NC(=O)Nc2ccc3c(c2)C(=O)N([C@H](C)CO)C[C@H](C)[C@H](CN(C)S(=O)(=O)c2ccccc2)OCCCC[C@H](C)O3)cc1	-24	1	95	·	·	·	·
C[C@H](NC(=O)[C@H]1[C@H](CO)[C@H]2Cn3c(cccc3=O)[C@@H]1N2C(=O)C1CC1)c1ccccc1	7	-2	101*	6	-25	-3	-22
Cc1cccc(S(=O)(=O)N2C[C@@H]3[C@H](c4ccccc42)[C@H](CO)N3CC2CCCC2)c1	-21	35	98*	104*	72	11	99*
CO[C@H]1CN(C)C(=O)c2cc(NS(=O)(=O)c3ccc(Oc4ccccc4)cc3)ccc2OC[C@@H](C)NC[C@@H]1C	-33	·	-68	·	·	·	·
CO[C@@H]1CN(C)C(=O)c2cc(NC(C)=O)ccc2OC[C@@H](C)N(C(=O)C2CCC2)C[C@@H]1C	·	·	45	·	·	·	·
C[C@H](CO)N1C[C@H](C)[C@H](CN(C)C(=O)Nc2ccc(C(F)(F)F)cc2)OCCCC[C@H](C)Oc2ccc(NS(C)(=O)=O)cc2C1=O	-38	5	108*	107*	70	-7	5
C[C@H]1CN([C@@H](C)CO)C(=O)c2cc(NC(=O)CCCCCC(=O)Nc3ccccc3N)ccc2O[C@@H]1CN(C)C(=O)Nc1cccc2ccccc12	-6	-1	·	·	·	·	·
C/C=C/c1ccc([C@@H]2[C@@H](CO)N3CCCCN(C(=O)Nc4ccccc4F)C[C@H]23)cc1	-8	0	39	·	·	·	·
C[C@@H]1CN([C@@H](C)CO)C(=O)c2cc(NC(=O)Nc3ccc4c(c3)OCO4)ccc2O[C@@H](C)CCCCO[C@H]1CN(C)C(=O)Cc1ccccc1	-6	2	-38	·	·	·	·
C[C@@H]1CN([C@@H](C)CO)C(=O)c2cc(/C=C/c3ccccc3)cnc2O[C@H]1CN(C)Cc1ccccc1	-25	21	133*	107*	109*	25	104*
Cc1ccc(S(=O)(=O)N(C)C[C@@H]2OCCCC[C@H](C)Oc3ccc(NS(=O)(=O)c4cccs4)cc3C(=O)N([C@@H](C)CO)C[C@H]2C)cc1	-55	·	106*	?	8	3	24
O=C(C[C@@H]1CC[C@@H]2[C@H](COC[C@H](O)CN2S(=O)(=O)c2ccc(F)cc2)O1)NCC1CCCCC1	·	5	?	2	1	-8	21
CCC(=O)N(C)C[C@H]1Oc2cc(C#CC3CCCCC3)ccc2S(=O)(=O)N([C@H](C)CO)C[C@H]1C	-63	-9	104	·	·	·	·
C[C@H]1CN([C@@H](C)CO)C(=O)c2cc(NC(=O)CCCCCC(=O)Nc3ccccc3N)ccc2O[C@H]1CN(C)Cc1ccc(Cl)c(Cl)c1	-17	·	31	·	·	·	·
C[C@@H]1CN([C@H](C)CO)C(=O)c2cc(NC(=O)Nc3ccccc3)ccc2O[C@@H](C)CCCCO[C@@H]1CN(C)Cc1ccc2c(c1)OCO2	-84*	19	?	87	92	94*	103*
COc1ccc(NC(=O)Nc2ccc3c(c2)C(=O)N([C@@H](C)CO)C[C@@H](C)[C@H](CN(C)S(=O)(=O)c2ccc(F)cc2)OCCCC[C@@H](C)O3)cc1	-45	2	?	109*	44	-25	11
C[C@@H]1CCCCO[C@@H](CN(C)Cc2ccc(C(F)(F)F)cc2)[C@@H](C)CN([C@H](C)CO)C(=O)c2cc(NC(=O)Nc3ccc(F)cc3)ccc2O1	62	·	102*	101*	72	11	25
COc1cc2c(cc1O)C=[N+](Cc1cc3c(cc1Br)OCO3)CC2	·	2	·	·	·	·	·
CO[C@H]1CN(C)C(=O)c2ccc(NC(=O)C3CC3)cc2OC[C@@H](C)N(Cc2cc(F)ccc2F)C[C@H]1C	-7	·	40	·	·	·	·
Cc1ccc(S(=O)(=O)N(C)C[C@H]2OCCCC[C@H](C)Oc3ccc(NS(=O)(=O)c4cccs4)cc3C(=O)N([C@@H](C)CO)C[C@@H]2C)cc1	-50	·	86	·	·	·	·
C[C@@H]1CCCCO[C@@H](CN(C)S(=O)(=O)c2cn(C)cn2)[C@H](C)CN([C@@H](C)CO)C(=O)c2cc(NC(=O)c3ccncc3)ccc2O1	57	-5	-18	·	·	·	·
CC(=O)N1[C@H](CN(C(=O)c2ccccc2)C(C)C)[C@H](c2ccccc2)[C@@H]1CO	-1	3	40	·	·	·	·
O=C(C[C@@H]1C[C@H]2c3cc(NS(=O)(=O)c4ccc(F)cc4)ccc3O[C@H]2[C@@H](CO)O1)NCc1ccncc1	9	1	-56	·	·	·	·
SMILES	Pf Dd2 growth	C diff growth	T cruzi growth-1	T cruzi growth-2	T cruzi growth-3	3T3 cytotox	3T3 cytotox 2
O=C(C[C@H]1CC[C@@H](NS(=O)(=O)c2ccccc2)[C@@H](CO)O1)NCc1ccncn1	-2	5	123*	101*	17	2	3
CCCNC(=O)C[C@H]1CC[C@@H]2[C@H](COC[C@@H](O)CN2C(=O)Nc2ccc(Cl)c(Cl)c2)O1	-28	37	-93	·	·	·	·
COc1ccccc1CN1C[C@H](C)[C@H](OC)CN(C)C(=O)c2cc(NC(C)=O)ccc2OC[C@@H]1C	13	·	-24	·	·	·	·
COc1cccc(-c2ccc3c(c2)[C@@H]2[C@@H](CCN2C(=O)Cc2ccccc2)[C@@H](CO)N3)c1	1	-28	17	·	·	·	·
C[C@H](CO)N1C[C@H](C)[C@H](CN(C)C(=O)CCN2CCCCC2)Oc2ncc(C#CCN(C)C)cc2C1=O	51	-3	-28	·	·	·	·
COc1ccc(S(=O)(=O)Nc2ccc3c(c2)C(=O)N([C@H](C)CO)C[C@@H](C)[C@H](CN(C)S(=O)(=O)c2ccc(Cl)cc2)OCCCC[C@H](C)O3)cc1	-77	-4	95	·	·	·	·
COCC(=O)N1C[C@H](C)[C@H](OC)CN(C)C(=O)c2ccc(NC(=O)c3ccc(F)cc3)cc2OC[C@@H]1C	-11	·	-21	·	·	·	·
C[C@H](O)C#Cc1ccc([C@H]2[C@H](CO)N3CCCCN(C(=O)c4cccc(F)c4)C[C@@H]23)cc1	-42	0	100*	67	42	19	64*
CNC[C@@H]1OCCCC[C@@H](C)Oc2ccc(NC(=O)NC3CCCCC3)cc2C(=O)N([C@H](C)CO)C[C@H]1C	·	-1	9	·	·	·	·
Cc1ccc(S(=O)(=O)Nc2ccc3c(c2)C(=O)N(C)[C@@H]2CC[C@H](CC(=O)O)O[C@H]2CO3)cc1	4	-1	-2	·	·	·	·
COc1ccccc1NC(=O)N[C@H]1CC[C@H](CCn2cc(-c3ccccc3)nn2)O[C@@H]1CO	-19	-3	29	·	·	·	·
